Experimental data: the supplement of paper PMC5499739
Whole data set: some 16,000 sequences, median “Z-score” near -0.37, cut for the highest 2% near 3.1. The sample holds the highest values, similar sequences and a random draw of the others, so the mix is not that of the screen.

These sequences were tested on RBM10 RRM1-ZnF-RRM2 (GST-tagged construct) (assay: RNAcompete 7-mer binding Z-score; higher = stronger binding preference).
Description: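 RNAcompete: 20 pmol GST-tagged RBM10 RNA-binding constructs were incubated with a designed RNA pool of about 241,000 sequences up to 41 nt (1.5 nmol) on glutathione beads for 30 min at 4 °C and washed. Bound RNAs were identified by microarray hybridisation. Each RNA 7-mer is scored by a one-sided Z-score of its enrichment, computed over probes that contain the 7-mer within longer pool sequences.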

Row | Sequence | RNAcompete 7-mer binding Z-score
1 | AAAGGAG | 3.75
2 | AAGGUGA | 3.62
3 | UCGGGUU | 0.916
4 | UGCAACC | -0.504
5 | CAGUACA | -0.0816
6 | UAGGUAG | 2.27
7 | CGAAGGG | 2.68
8 | UUGGGGG | 3.03
9 | CAACUAC | -0.628
10 | AUGAGGG | 4.32
11 | UUUGCAA | -0.602
12 | GAGCGAC | 0.177
13 | AUGAAGG | 2.82
14 | CGGAAGG | 2.53
15 | GGACGGG | 4.18
16 | UAAGGAG | 1.9
17 | UAUGGGA | 2.76
18 | CAGGUGA | 1.54
19 | ACCUACA | -0.814
20 | CCGGGUG | 1.62
21 | CCGCAUA | -0.817
22 | UUUGAGU | -0.213
23 | UUAGAGG | 1.24

Row | Sequence | RNAcompete 7-mer binding Z-score
24 | UGGGGCG | 2.66
25 | GGGGAUU | 2.36
26 | GAAGGAA | 4.54
27 | GCUAAUA | -0.282
28 | GAGCGGG | 3.33
29 | UUGGGAA | 1.92
30 | UCAUUAU | -0.621
31 | ACGGAGG | 2.57
32 | AAGGAUA | 2.92
33 | GCAGGGU | 3.35
34 | CGGUGGA | 2.27
35 | AGGUUAC | 0.538
36 | GAAGGAC | 2.8
37 | CUUCUGC | -0.959
38 | GGGUGGC | 2.45
39 | CGGAUAU | 0.348
40 | CGUAUGU | -0.337
41 | CGGGAAC | 1.5
42 | GGGUUGA | 3.53
43 | AGAUGGU | 1.63
44 | ACGGGAC | 2.19
45 | AGUAUGC | 0.0204
46 | UCGGGGU | 1.76

Row | Sequence | RNAcompete 7-mer binding Z-score
47 | GAAGGUG | 4.37
48 | AAAAGGG | 3.58
49 | AAGGGCG | 3.12
50 | GGGACCA | 1.9
51 | GAAGUGU | 1.09
52 | GGGGAUG | 3.68
53 | UGGAGGC | 2.16
54 | GUAUGGA | 2.44
55 | AGGAGGC | 1.72
56 | AGGGAGG | 3.18
57 | AACACGU | -0.3
58 | CGUGGAA | 1.29
59 | CAGGAAA | 1.26
60 | UAUGAAC | -0.195
61 | AUUUUCU | -0.803
62 | GUGAGGC | 1.86
63 | UUUGCCG | -0.766
64 | AUCGGUG | 0.691
65 | UGAGGAG | 1.94
66 | UGCGGUC | -0.00512
67 | ACAGAUU | -0.242
68 | UGAAGGU | 2.14
69 | AGGAGUG | 2.8

Row | Sequence | RNAcompete 7-mer binding Z-score
70 | GACCGAU | -0.479
71 | UGGGACG | 2.27
72 | GAUAAGG | 3.81
73 | GAUAGGG | 4.38
74 | GGAGCGG | 4.19
75 | GAGGGCU | 1.27
76 | CUUAAAC | -0.646
77 | AAGUUGC | -0.293
78 | CUCAACA | -0.704
79 | GGCGGCA | 1.12
80 | CUGAGGG | 1.53
81 | GAUGGAG | 3.16
82 | GCGGUGG | 3.01
83 | CUAAUGC | -0.795
84 | CUUCCAU | -0.799
85 | UCAGAGU | 0.0786
86 | ACGGAAC | 0.785
87 | UGGGGUC | 2.62
88 | CGGAGGC | 1.24
89 | AUCUGAA | -0.643
90 | CAUGCUU | -0.861
91 | AAAUGGC | 1.42
92 | GUAGGGG | 4.66

Row | Sequence | RNAcompete 7-mer binding Z-score
93 | AGGGAUU | 2.37
94 | AGGGUGG | 3.88
95 | AGAUAGG | 2.87
96 | AAAGGUA | 3.53
97 | AACGGGG | 3.65
98 | GGGCAGG | 3.39
99 | CGUCACU | -0.515
100 | GCUUUAA | -0.726
101 | GCAGGGG | 3.15
102 | GGGCGGG | 3.52
103 | AGGAUGC | 0.887
104 | GAAAAAG | 1.52
105 | GCACGCG | -0.0598
106 | GGGGGGA | 2.69
107 | AGGGAAG | 4.36
108 | GGGGGUU | 3.29
109 | AAGGAAC | 2.66
110 | AAGGUGU | 2.26
111 | CCGGGGG | 1.4
112 | GAUUCCA | -0.519
113 | CUGUGUA | -0.417
114 | CGGGAUA | 1.44
115 | GUCCACU | -0.653

Row | Sequence | RNAcompete 7-mer binding Z-score
116 | UAAGGGG | 3.11
117 | GGUAUGU | 1.33
118 | AUGGAAG | 3.16
119 | AAAGGGU | 4.71
120 | GGGCGGU | 2.58
121 | GGGGUGG | 4.09
122 | CAAGGGG | 3.03
123 | CCUCGGC | -0.701
124 | GGUAGAG | 3.68
125 | GUCCGCA | -0.672
126 | GGAGCGA | 2.9
127 | GAUGAGU | 1.01
128 | GGUUGGG | 4.42
129 | GAGGAUA | 2
130 | ACGUAUA | -0.198
131 | AAUUGUG | -0.00512
132 | GCGUGAG | 1.01
133 | GAAAAUG | 1.46
134 | GGCAUGA | 0.876
135 | GGAACGG | 4.03
136 | CGAAUAA | -0.224
137 | GAGGUGU | 2.31
138 | CGUAAUC | -0.511

Row | Sequence | RNAcompete 7-mer binding Z-score
139 | GGGAACA | 3.06
140 | AAGGUGC | 2.55
141 | GAGGUGG | 3.37
142 | UGAGGGA | 4.05
143 | CUUUCCG | -0.777
144 | CGCAAGG | 0.341
145 | GGUGUGG | 3.86
146 | GAUGAAC | 0.385
147 | CAGGGGU | 2.91
148 | UCGAGGG | 1.93
149 | CGCCGAA | -0.646
150 | CGCCUCA | -0.748
151 | GUCAGUU | -0.289
152 | AUAGGUG | 2.41
153 | UUUGUCC | -0.85
154 | AUUCGAG | -0.114
155 | GGAGUGA | 2.63
156 | AUGGGUU | 2.86
157 | GCUCGUU | -0.577
158 | UGGGAAU | 2.42
159 | GCGGGGC | 2.5
160 | GCUGCGG | 1.05
161 | CAGCGGG | 2.5

Row | Sequence | RNAcompete 7-mer binding Z-score
162 | CUUAAUC | -0.905
163 | AGCUCAG | -0.486
164 | GCGGGGA | 3.23
165 | GAGUAGA | 1.4
166 | UUGGUGA | 1.39
167 | CAGGGUA | 2.88
168 | AUGGAAC | 2.02
169 | CUGACGG | 0.243
170 | CAAUGGU | 1.25
171 | ACAGGGA | 3.47
172 | UGUGGCC | 0.0459
173 | UUGCGGU | -0.0161
174 | GAGGGAG | 3.04
175 | AAAGGUU | 3.09
176 | CGAGCGU | 0.166
177 | CGUGGGC | 2.21
178 | CUCGUUC | -0.61
179 | UAGGGUC | 2.16
180 | GAGGAUG | 2.57
181 | GUCGAGG | 1.9
182 | AUGGGGG | 3.84
183 | GGUGCCC | 0.0495
184 | AGCAGGA | 2.45
